# Laboratory results from ChEMBL document CHEMBL3988442, “University of Dundee, Small-Polar-MMV Screening Library” (2021).
# Screen size: about 66,000 compounds; about 960 (1.5%) showed an effect of 50% or more. The full list was thinned out, with strong results kept by preference.
# Tested on: Trypanosoma brucei
# Experiment: Trypanosoma brucei 72 hour study
# Type: functional, organism-based
# Design: scale not given: in the data most compounds retested in dose-response had high values
smiles,measurement,setting,value
O=C(c1ccco1)N1C[C@H]2CN(Cc3cccc(F)c3)C(=O)[C@H]2C1,Percent Effect,"30 µM, 30.03 µM",-14.72%
O=C(CO)N1C[C@H]2CN(Cc3cccc(F)c3)C(=O)[C@H]2C1,Percent Effect,"30 µM, 30.03 µM",-7.119%
O=C(NC1CC1)N1C[C@H]2CN(Cc3cccc(F)c3)C(=O)[C@H]2C1,Percent Effect,"30 µM, 30.03 µM",59.25%
O=C(O)C(F)(F)F.O=C(O)C(F)(F)F.c1csc(CN2CCOCC3(CCN(C4CCOCC4)C3)C2)c1 (stereo unspecified),Percent Effect,"30 µM, 30.03 µM",45.09%
O=c1[nH]c2c(c(=O)n1C1CCCCC1)CCC2NCc1ccccc1 (stereo unspecified),Percent Effect,"30 µM, 30.03 µM",-25.27%
CCn1nc(C)c2ncnc(NCCCn3ccnc3)c21,Percent Effect,"30.3 µM, […]",-35.88%
Cc1ccc(Oc2ncccc2CNC(=O)C2COC(=O)N2)c(F)c1F (stereo unspecified),Percent Effect,"30 µM, 30.03 µM",17.54%
Cc1cccc(C)c1Oc1ncccc1CNC(=O)C1COC(=O)N1 (stereo unspecified),Percent Effect,"30 µM, 30.03 µM",52.62%
COc1ccccc1Oc1ncccc1CNC(=O)C1COC(=O)N1 (stereo unspecified),Percent Effect,"30 µM, 30.03 µM",-37.43%
O=C(O)C(F)(F)F.O=C(O)C(F)(F)F.O=C(O)C(F)(F)F.O=C(O)C(F)(F)F.c1ccc(CN2CCc3c(COCc4ccncc4)cncc3C2)nc1,Percent Effect,"30.3 µM, […]",-62.04%
CCN(CC)Cc1cc(=O)n2c(n1)CN(S(=O)(=O)C1CC1)CCC2.O=C(O)C(F)(F)F,Percent Effect,"30.3 µM, […]",-2.806%
COc1c(CNC2CCc3c(F)cccc32)c(C)nn1C.Cl (stereo unspecified),Percent Effect,10 µM,-43.32%
CC(C)[C@@H]1CN(CCOc2ccc(Cl)cc2)C[C@H]1NS(C)(=O)=O,Percent Effect,"30.3 µM, […]",10.13%
CC(C)[C@@H]1CN(Cc2ccccn2)C[C@H]1NS(=O)(=O)N(C)C,Percent Effect,"30 µM, 30.03 µM",-48.57%
CC(C)[C@@H]1CN(CCOc2ccccc2)C[C@H]1NS(=O)(=O)N(C)C,Percent Effect,"30.3 µM, […]",99.19%
Cc1ccc2c(c1)C(=O)NCC1(CCN(C(=O)c3ccccn3)CC1)O2,Percent Effect,"30.3 µM, […]",1.622%
CCN1C(=O)CC(c2ccccc2)C12CCN(CC1CCOCC1)CC2.O=C(O)C(F)(F)F (stereo unspecified),Percent Effect,"30.3 µM, […]",16.26%
CNc1ncc2c(n1)CN(CCc1ccccc1)C2=O,Percent Effect,"30 µM, 30.03 µM",0.2551%
COc1ccccc1OC1CCN(Cc2ccc(N(C)C)nc2)CC1,Percent Effect,"30 µM, 30.03 µM",16.29%
COCc1ncc(CN2CCC(Oc3ccccc3OC)CC2)cn1,Percent Effect,"30 µM, 30.03 µM",-7.671%
COc1ccccc1OC1CCN(Cc2cnc(N(C)C)nc2)CC1,Percent Effect,"30 µM, 30.03 µM",59.89%
C[C@@H]1C(=O)NC[C@H]2CN(Cc3ccc4c(c3)OCO4)C[C@H]21.O=C(O)C(F)(F)F,Percent Effect,"30.3 µM, […]",-39.22%
Cn1cccc1CN1CCC2(CC1)CN(c1ccccc1)C(=O)CO2.O=C(O)C(F)(F)F,Percent Effect,"30 µM, 30.03 µM",-21.68%
CCCn1ccc(C(=O)N2CCOC(c3nc(-c4cccs4)no3)C2)n1 (stereo unspecified),Percent Effect,"30 µM, 30.03 µM",67.6%
CCCn1cc(C(=O)N2CCOC(c3nc(-c4cccs4)no3)C2)cn1 (stereo unspecified),Percent Effect,"30.3 µM, […]",19.04%
CCn1ccc(C(=O)N2CCOC(c3nc(-c4cccs4)no3)C2)n1 (stereo unspecified),Percent Effect,"30.3 µM, […]",21.37%
Cc1csc(CN2CCC3(CC2)COC(COCC2CC2)C3)n1.O=C(O)C(F)(F)F (stereo unspecified),Percent Effect,"30.3 µM, […]",-1.163%
COc1nn(C)c2c1CCCN(C(=O)c1ccc3c(c1)OCO3)C2.O=C(O)C(F)(F)F,Percent Effect,"30 µM, 30.03 µM",-20.99%
CC(=O)N1CCN(c2cc(CCN)nc(C3CC3)n2)CC1.Cl,Percent Effect,"30.3 µM, […]",1.602%
COCCN1C[C@@H]2CN(Cc3ccc(F)cc3)C[C@@H]2C1=O.O=C(O)C(F)(F)F,Percent Effect,"30.3 µM, […]",-7.407%
O=C(O)C(F)(F)F.O=C1[C@H]2CN(Cc3cccs3)C[C@H]2CN1c1ccsc1,Percent Effect,"30 µM, 30.03 µM",27.72%
O=C(O)C(F)(F)F.O=C1[C@H]2CN(Cc3ccc(F)cc3)C[C@H]2CN1c1ccsc1,Percent Effect,"30 µM, 30.03 µM",14.65%
O=C(O)C(F)(F)F.O=C1[C@H]2CN(Cc3ccco3)C[C@H]2CN1c1ccsc1,Percent Effect,"30 µM, 30.03 µM",73.83%
CCOCCCn1c(NC(=O)c2ccnc(C)n2)nc2ccccc21,Percent Effect,10 µM,-13.79%
CCOCCCn1c(NC(=O)c2cnc(C)s2)nc2ccccc21,Percent Effect,10 µM,-28.52%
CCOCCCn1c(NC(=O)c2ccc(C)nc2)nc2ccccc21,Percent Effect,"30 µM, 30.03 µM",8.402%
CCN(CC)CCn1c(NC(=O)c2scnc2C)nc2ccccc21,Percent Effect,10 µM,84.6%
CCOCCCn1c(NC(=O)c2cnn(C)c2)nc2ccccc21,Percent Effect,"30 µM, 30.03 µM",64.95%
CCCn1c(NC(=O)CNC(=O)OCC)nc2ccccc21,Percent Effect,"30 µM, 30.03 µM",-18.3%
CCOCCCn1c(NC(=O)c2scnc2C)nc2ccccc21,Percent Effect,"30 µM, 30.03 µM",105.1%
CCOCCCn1c(NC(=O)c2cnc(C)cn2)nc2ccccc21,Percent Effect,10 µM,-41.49%
CCOCCCn1c(NC(=O)c2cc(C)on2)nc2ccccc21,Percent Effect,10 µM,-33.65%
Cc1noc(C)c1CN1CCOCC12CCN(c1ncccn1)CC2.O=C(O)C(F)(F)F,Percent Effect,"30.3 µM, […]",-79.15%
O=C(O)C(F)(F)F.O=C1CCC2(CCCN(CCc3ccccc3)C2)N1Cc1cccnc1 (stereo unspecified),Percent Effect,"30.3 µM, […]",-16.68%
CN(C)C(=O)[C@H]1C[C@@H]2CN(S(=O)(=O)Cc3ccccc3)C[C@H]1O2,Percent Effect,"30 µM, 30.03 µM",24.58%
COc1ccc(CN2CCO[C@H]3[C@H](OCc4ccncc4)CC[C@@H]32)cc1.O=C(O)C(F)(F)F.O=C(O)C(F)(F)F,Percent Effect,"30.3 µM, […]",-84.86%
